# Laboratory results as given in ChEMBL document CHEMBL1961873, “Compounds: GSK PKIS; Assays: Nanosyn kinase panel” (2012).
# Key:
# [1] = molecular target: Dual specificity protein kinase CLK3 (Homo sapiens) (UniProt P49761); settings: at 1 µM;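 further: each value is the mean inhibition of CLK3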
# [2] = molecular target: Dual specificity tyrosine-phosphorylation-regulated kinase 1A (Homo sapiens) (UniProt Q13627); settings: at 0.1 µM
# [3] = molecular target: Dual specificity tyrosine-phosphorylation-regulated kinase 1A (Homo sapiens) (UniProt Q13627); settings: at 1 µM
# [4] = molecular target: Dual specificity tyrosine-phosphorylation-regulated kinase 1B (Homo sapiens) (UniProt Q9Y463); settings: at 0.1 µM
# Chain of Dual specificity tyrosine-phosphorylation-regulated kinase 1B (Homo sapiens) (Q9Y463 whole entry, looked up): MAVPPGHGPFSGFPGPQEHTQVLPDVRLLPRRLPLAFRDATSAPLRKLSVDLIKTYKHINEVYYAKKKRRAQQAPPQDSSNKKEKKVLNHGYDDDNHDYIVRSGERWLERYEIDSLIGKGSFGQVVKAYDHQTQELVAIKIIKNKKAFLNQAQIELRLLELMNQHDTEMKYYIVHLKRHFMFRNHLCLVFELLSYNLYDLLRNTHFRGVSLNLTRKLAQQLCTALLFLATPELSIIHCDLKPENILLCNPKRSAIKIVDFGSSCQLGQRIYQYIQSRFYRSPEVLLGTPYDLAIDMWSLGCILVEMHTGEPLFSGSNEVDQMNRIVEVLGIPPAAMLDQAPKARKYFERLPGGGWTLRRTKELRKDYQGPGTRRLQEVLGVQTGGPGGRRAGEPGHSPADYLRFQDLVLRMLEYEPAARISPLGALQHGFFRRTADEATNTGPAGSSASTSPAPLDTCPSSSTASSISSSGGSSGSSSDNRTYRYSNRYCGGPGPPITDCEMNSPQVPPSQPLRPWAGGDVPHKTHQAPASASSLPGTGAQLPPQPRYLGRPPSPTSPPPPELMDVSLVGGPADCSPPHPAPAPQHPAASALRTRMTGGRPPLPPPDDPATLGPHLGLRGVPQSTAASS
# [5] = molecular target: Dual specificity tyrosine-phosphorylation-regulated kinase 1B (Homo sapiens) (UniProt Q9Y463); settings: at 1 µM
# [6] = molecular target: T1, Dual specificity tyrosine-phosphorylation-regulated kinase 2 (Homo sapiens) (UniProt Q92630); settings: at 0.1 µM
# T1 sequence (whole entry): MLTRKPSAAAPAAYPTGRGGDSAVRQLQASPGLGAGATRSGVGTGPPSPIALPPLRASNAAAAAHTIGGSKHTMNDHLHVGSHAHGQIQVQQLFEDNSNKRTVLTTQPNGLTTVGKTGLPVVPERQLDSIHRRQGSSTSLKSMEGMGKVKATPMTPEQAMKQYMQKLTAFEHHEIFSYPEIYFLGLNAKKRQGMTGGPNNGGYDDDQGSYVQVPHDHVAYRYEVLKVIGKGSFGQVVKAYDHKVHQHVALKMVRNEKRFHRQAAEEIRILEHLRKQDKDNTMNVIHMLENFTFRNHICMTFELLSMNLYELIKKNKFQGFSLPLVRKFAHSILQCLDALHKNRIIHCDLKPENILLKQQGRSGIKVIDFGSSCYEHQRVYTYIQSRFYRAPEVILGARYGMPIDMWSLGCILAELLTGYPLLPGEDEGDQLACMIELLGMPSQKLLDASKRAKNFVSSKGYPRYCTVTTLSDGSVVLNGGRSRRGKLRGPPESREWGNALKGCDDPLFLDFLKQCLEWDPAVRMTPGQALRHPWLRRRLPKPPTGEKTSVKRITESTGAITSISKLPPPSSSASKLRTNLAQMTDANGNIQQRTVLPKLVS
# [7] = molecular target: T1, Dual specificity tyrosine-phosphorylation-regulated kinase 2 (Homo sapiens); settings: at 1 µM
# [8] = molecular target: Glycogen synthase kinase-3 alpha (Homo sapiens) (UniProt P49840); settings: at 0.1 µM
# Chain of Glycogen synthase kinase-3 alpha (Homo sapiens) (P49840 2-483 limits assumed): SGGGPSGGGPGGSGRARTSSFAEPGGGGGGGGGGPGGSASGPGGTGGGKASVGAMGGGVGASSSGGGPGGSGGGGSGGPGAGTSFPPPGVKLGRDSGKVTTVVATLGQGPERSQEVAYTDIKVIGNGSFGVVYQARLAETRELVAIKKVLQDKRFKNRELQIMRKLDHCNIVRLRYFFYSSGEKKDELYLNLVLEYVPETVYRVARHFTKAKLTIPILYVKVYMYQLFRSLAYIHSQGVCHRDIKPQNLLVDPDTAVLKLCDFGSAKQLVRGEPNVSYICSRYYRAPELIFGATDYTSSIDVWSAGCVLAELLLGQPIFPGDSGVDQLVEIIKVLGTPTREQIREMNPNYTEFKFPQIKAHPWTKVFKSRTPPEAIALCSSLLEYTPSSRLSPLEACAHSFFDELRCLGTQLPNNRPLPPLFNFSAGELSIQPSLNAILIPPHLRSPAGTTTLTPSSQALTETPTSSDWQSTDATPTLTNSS
# [9] = molecular target: Glycogen synthase kinase-3 alpha (Homo sapiens) (UniProt P49840); settings: at 1 µM
# [10] = molecular target: Glycogen synthase kinase-3 beta (Homo sapiens) (UniProt P49841); settings: at 0.1 µM
# Chain of Glycogen synthase kinase-3 beta (Homo sapiens) (P49841 whole entry, looked up): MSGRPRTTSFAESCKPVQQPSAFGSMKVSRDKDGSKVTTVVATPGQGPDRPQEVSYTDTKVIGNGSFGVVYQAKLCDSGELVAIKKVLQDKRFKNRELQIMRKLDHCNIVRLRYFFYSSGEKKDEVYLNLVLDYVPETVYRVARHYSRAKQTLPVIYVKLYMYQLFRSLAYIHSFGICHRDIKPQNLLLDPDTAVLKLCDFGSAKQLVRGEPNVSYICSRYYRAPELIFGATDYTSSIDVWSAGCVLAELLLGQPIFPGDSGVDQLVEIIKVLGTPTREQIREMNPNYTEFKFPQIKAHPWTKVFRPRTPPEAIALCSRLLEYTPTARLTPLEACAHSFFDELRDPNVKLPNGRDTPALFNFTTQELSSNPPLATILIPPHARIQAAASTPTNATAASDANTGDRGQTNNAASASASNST
# [11] = molecular target: Glycogen synthase kinase-3 beta (Homo sapiens) (UniProt P49841); settings: at 1 µM
# [12] = molecular target: Homeodomain-interacting protein kinase 1 (Homo sapiens) (UniProt Q86Z02); settings: at 0.1 µM
# Chain of Homeodomain-interacting protein kinase 1 (Homo sapiens) (Q86Z02 whole entry, looked up): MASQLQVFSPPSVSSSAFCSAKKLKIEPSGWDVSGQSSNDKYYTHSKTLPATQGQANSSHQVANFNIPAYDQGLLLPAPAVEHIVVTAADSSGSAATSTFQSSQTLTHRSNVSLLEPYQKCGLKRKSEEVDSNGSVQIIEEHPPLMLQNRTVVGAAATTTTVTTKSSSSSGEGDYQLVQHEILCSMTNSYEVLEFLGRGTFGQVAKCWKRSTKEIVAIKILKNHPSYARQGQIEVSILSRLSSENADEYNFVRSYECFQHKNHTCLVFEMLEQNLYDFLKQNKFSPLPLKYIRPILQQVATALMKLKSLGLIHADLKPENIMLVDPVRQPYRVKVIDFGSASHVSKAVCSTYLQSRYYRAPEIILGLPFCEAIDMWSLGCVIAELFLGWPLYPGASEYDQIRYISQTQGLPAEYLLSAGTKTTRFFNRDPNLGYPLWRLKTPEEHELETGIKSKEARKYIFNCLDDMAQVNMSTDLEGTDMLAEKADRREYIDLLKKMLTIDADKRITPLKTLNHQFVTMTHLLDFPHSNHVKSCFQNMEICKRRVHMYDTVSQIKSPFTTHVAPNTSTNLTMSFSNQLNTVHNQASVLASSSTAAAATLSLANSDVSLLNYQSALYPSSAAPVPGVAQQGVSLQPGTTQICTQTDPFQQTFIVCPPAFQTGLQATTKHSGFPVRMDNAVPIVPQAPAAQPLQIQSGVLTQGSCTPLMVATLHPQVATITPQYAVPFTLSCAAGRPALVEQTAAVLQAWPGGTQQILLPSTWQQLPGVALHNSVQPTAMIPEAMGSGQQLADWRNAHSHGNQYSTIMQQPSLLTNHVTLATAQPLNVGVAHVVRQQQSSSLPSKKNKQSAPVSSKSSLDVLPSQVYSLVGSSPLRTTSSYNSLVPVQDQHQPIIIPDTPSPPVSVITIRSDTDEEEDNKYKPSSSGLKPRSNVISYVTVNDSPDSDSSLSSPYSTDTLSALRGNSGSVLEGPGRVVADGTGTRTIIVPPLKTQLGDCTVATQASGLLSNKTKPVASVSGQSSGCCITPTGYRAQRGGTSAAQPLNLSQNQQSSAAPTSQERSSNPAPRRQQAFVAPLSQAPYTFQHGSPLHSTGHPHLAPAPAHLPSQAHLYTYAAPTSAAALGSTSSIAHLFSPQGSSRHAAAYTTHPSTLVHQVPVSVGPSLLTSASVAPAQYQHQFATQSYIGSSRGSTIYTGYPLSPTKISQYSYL
# [13] = molecular target: Homeodomain-interacting protein kinase 1 (Homo sapiens) (UniProt Q86Z02); settings: at 1 µM
# [14] = molecular target: T2, Homeodomain-interacting protein kinase 4 (Homo sapiens) (UniProt Q8NE63); settings: at 0.1 µM
# T2 sequence (whole entry): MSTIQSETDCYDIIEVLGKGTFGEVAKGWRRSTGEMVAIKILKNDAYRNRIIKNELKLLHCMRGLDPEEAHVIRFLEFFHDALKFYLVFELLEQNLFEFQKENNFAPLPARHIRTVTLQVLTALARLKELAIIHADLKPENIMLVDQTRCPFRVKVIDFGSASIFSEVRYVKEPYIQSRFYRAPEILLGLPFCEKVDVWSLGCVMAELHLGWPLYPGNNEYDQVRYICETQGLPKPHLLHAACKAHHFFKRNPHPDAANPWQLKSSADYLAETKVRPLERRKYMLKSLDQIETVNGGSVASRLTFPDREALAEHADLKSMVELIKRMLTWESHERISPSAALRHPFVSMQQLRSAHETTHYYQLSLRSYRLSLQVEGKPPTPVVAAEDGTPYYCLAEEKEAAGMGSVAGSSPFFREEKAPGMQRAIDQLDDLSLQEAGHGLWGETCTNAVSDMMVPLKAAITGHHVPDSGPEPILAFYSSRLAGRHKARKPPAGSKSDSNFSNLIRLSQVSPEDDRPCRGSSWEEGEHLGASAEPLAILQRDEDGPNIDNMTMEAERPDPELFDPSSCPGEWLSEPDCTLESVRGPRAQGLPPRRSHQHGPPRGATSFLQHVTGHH
# [15] = molecular target: T2, Homeodomain-interacting protein kinase 4 (Homo sapiens); settings: at 1 µM
# [16] = molecular target: Mitogen-activated protein kinase 9 (Homo sapiens) (UniProt P45984); settings: at 0.1 µM
# Chain of Mitogen-activated protein kinase 9 (Homo sapiens) (P45984 whole entry, looked up): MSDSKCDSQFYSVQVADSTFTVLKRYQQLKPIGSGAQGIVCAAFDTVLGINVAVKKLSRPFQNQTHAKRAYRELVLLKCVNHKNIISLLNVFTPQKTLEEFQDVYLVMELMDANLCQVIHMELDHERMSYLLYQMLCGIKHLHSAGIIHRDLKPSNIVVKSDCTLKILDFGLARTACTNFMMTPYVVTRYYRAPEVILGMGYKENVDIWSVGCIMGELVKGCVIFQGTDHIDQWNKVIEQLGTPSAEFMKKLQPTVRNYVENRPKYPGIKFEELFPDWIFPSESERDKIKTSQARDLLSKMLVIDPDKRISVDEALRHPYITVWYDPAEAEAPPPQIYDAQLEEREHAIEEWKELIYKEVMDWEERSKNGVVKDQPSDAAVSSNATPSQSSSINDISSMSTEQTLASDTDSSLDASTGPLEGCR
# [17] = molecular target: Mitogen-activated protein kinase 9 (Homo sapiens) (UniProt P45984); settings: at 1 µM
# [18] = molecular target: Mitogen-activated protein kinase 1 (Homo sapiens) (UniProt P28482); settings: at 0.1 µM
# Chain of Mitogen-activated protein kinase 1 (Homo sapiens) (P28482 whole entry): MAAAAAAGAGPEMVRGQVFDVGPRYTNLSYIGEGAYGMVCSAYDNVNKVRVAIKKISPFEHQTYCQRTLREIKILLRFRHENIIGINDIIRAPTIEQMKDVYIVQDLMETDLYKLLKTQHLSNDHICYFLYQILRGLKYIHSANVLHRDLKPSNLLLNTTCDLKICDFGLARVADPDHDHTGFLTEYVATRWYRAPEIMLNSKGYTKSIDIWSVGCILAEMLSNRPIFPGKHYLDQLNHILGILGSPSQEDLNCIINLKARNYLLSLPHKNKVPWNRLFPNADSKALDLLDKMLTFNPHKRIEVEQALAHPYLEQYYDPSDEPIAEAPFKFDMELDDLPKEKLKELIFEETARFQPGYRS
# [19] = molecular target: Mitogen-activated protein kinase 1 (Homo sapiens) (UniProt P28482); settings: at 1 µM
# [20] = molecular target: Mitogen-activated protein kinase 3 (Homo sapiens) (UniProt P27361); settings: at 0.1 µM;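 further: each value is a mean inhibition figure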
# Chain of Mitogen-activated protein kinase 3 (Homo sapiens) (P27361 whole entry): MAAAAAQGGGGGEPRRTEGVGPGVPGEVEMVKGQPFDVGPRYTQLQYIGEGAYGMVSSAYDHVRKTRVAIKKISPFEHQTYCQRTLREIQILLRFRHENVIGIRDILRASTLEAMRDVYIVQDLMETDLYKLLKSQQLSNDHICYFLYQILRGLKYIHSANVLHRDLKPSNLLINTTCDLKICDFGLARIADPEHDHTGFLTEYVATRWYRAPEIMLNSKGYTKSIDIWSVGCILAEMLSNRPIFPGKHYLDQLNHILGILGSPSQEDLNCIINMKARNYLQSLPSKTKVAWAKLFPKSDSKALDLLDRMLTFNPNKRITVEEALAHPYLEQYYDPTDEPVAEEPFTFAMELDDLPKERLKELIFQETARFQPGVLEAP
# Chain of Dual specificity protein kinase CLK3 (Homo sapiens) (P49761 whole entry, looked up): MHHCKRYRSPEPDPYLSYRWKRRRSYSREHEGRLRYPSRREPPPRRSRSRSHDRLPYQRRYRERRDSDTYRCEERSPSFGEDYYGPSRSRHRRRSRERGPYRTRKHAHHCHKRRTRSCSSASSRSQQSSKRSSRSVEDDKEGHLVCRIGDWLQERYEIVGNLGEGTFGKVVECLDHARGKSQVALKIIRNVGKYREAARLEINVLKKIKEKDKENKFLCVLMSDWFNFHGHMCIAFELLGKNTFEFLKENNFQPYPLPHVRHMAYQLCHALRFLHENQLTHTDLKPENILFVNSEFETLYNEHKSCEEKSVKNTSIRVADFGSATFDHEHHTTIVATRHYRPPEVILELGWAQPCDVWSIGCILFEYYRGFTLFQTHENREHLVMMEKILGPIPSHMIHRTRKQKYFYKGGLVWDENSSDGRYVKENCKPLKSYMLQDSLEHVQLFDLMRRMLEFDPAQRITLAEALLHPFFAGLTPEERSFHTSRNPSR
SMILES,inhibition [1],inhibition [2],inhibition [3],inhibition [4],inhibition [5],inhibition [6],inhibition [7],inhibition [8],inhibition [9],inhibition [10],inhibition [11],inhibition [12],inhibition [13],inhibition [14],inhibition [15],inhibition [16],inhibition [17],inhibition [18],inhibition [19],inhibition [20]
CCNC(=O)O[C@H]1CN[C@H](C#Cc2cc3ncnc(Nc4ccc(OCc5cccc(F)c5)c(Cl)c4)c3s2)C1,2.52%,1.66%,3.98%,0.74%,1.59%,3.13%,5.14%,3.4%,9.61%,2.01%,8.04%,2.47%,5.41%,2.15%,0.62%,1.6%,4.37%,1.5%,2.66%,0.46%
CC1=C(C(=O)Nc2cc(Cl)c3[nH]ncc3c2)C(c2ccc(C(F)(F)F)cc2)CC(=O)N1 (stereo not given),1.64%,1.66%,2.44%,-1.21%,-0.06%,2.57%,2.68%,0.24%,-1.53%,0.14%,2.19%,-0.91%,-0.78%,-0.54%,2.16%,3.86%,2.16%,7.37%,35.4%,6.64%
NC(=O)c1sc(-n2cnc3ccc(C(F)(F)F)cc32)cc1OCc1ccccc1Br,4.85%,2.74%,8.54%,-0.4%,2.27%,2.93%,4.03%,1.26%,7.48%,-0.61%,3.8%,0.1%,2.51%,1.27%,4.18%,3.06%,5.5%,2.67%,4.49%,3.25%
CN(C)CCOc1ccc(-c2nc(-c3ccncc3)c(-c3ccc4c(c3)CC/C4=N\O)[nH]2)cc1,3.66%,4.17%,8.33%,2.86%,5.07%,2.04%,4.1%,5.08%,9.93%,4.7%,9.68%,6%,17.8%,3.76%,8.61%,-0.13%,6.51%,3.96%,2.88%,1.97%
COc1cc(Nc2nccc(Nc3ccc4c(C)n[nH]c4c3)n2)cc(OC)c1OC,6.44%,0.88%,7.54%,2.83%,5.43%,1.95%,4.25%,2.79%,17.3%,2.73%,16.1%,-0.29%,1.88%,1.59%,3.91%,2.22%,13.6%,0.66%,3.16%,1.57%
Fc1ccc(-c2nn3ccccc3c2-c2ccncc2)cc1,0.88%,0.99%,3.18%,0.03%,2.03%,0.76%,1.76%,1.02%,6.14%,1.33%,10.7%,-1.55%,0.97%,-0.72%,0.37%,4.3%,25.4%,0.83%,1.21%,1.33%
N#Cc1c(NC(=O)CN2CCOCC2)sc2c1CCCC2,7.77%,7.33%,11%,4.95%,8.26%,1.96%,4.75%,10.6%,9.38%,11%,7.42%,6.67%,10.1%,7.62%,6.09%,4.4%,9.83%,4.06%,4.79%,3.09%
CC(=O)Nc1cccc(C#Cc2cncnc2Nc2ccc(OCc3cccc(F)c3)c(Cl)c2)c1,0.73%,-0.41%,1.4%,0.85%,-0.33%,3.61%,1.41%,2.72%,5.35%,1.98%,4.53%,-1.76%,-0.76%,1.24%,4.47%,2.12%,3.22%,2.93%,3.14%,2.14%
c1ccc(-c2nc3n(c2-c2ccc4c(c2)OCO4)CCC3)nc1,1.02%,1.52%,6.32%,1.24%,5.19%,1.61%,1.95%,1.93%,5.52%,2.03%,6.89%,0.04%,0.44%,-0.4%,-0.33%,1.36%,1.96%,-0.55%,0.62%,0.29%
CC(C)(CO)CNC(=O)c1ccc2c(c1)/C(=N/Nc1ccc(S(N)(=O)=O)cc1)C(=O)N2,9.15%,-0.06%,7.83%,-0.36%,1%,0.82%,9.64%,23.2%,65.2%,22.4%,66.8%,-4.78%,13.1%,-0.55%,4.55%,-0.59%,8.39%,8.62%,42.1%,1.78%
COc1cccc(-c2c[nH]c3c(N/N=C/c4ccncc4)ncnc23)c1,14%,16.1%,58.5%,11.3%,50.5%,11.7%,57.8%,78.9%,83.5%,76.6%,83.5%,5.99%,41.7%,10.1%,43.2%,2.08%,8.51%,1.55%,5.09%,1.78%
O=C(O[C@H]1CN[C@H](C#Cc2cc3ncnc(Nc4ccc(Cc5ccccc5)cc4)c3s2)C1)N1CCOCC1,0.23%,1.9%,-0.14%,1.3%,2.47%,2.26%,0.33%,2.45%,3.62%,0.78%,2.73%,-2.13%,0.97%,0.04%,-1.93%,-0.66%,-0.45%,3.25%,3.25%,2.66%
Cc1ccc2c(-c3ccnc(Nc4ccccc4)n3)c(-c3ccc(F)cc3)nn2n1,1.61%,0.7%,5.42%,1%,3.35%,3.2%,2.94%,9.81%,44.8%,22.4%,66.7%,-0.41%,7.55%,2.12%,4.2%,44%,81.2%,4.23%,10.5%,3.56%
Fc1ccc(-c2nn3ncccc3c2-c2ccnc(Nc3ccc4c(c3)OCCO4)n2)cc1,0.91%,1.5%,3.37%,0.99%,-1.69%,3.56%,4.44%,19.6%,59.7%,39%,76.1%,-1.25%,-1.1%,-0.3%,4.58%,58.4%,84.9%,2.51%,11.1%,5.61%
